CR mimetic SO: caloric restriction mimetics inhibiting age-related superoxide in yeast. AID 2690. S. cerevisiae aged cells, superoxide DHE fluorescence; stronger effect = lower value. 0.18% of 330,000 active. superoxide response (% of plate mean), % at 10 µM;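 active means superoxide response under a set limit, about three screen SD below normal, cut at about 65% in these data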;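 further: yeast aged for seven days with compound at 30 °C before DHE staining; 100% = average MFI of all compound-treated wells on the plate with controls excluded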
V-ATPase pH: regulators of yeast V-ATPase proton transport. 0.37% of 350,000 active. AID 504577. S. cerevisiae, pHLuorin cytosolic pH fluorescence. response, % at 10 µM; in the data active means response mostly above about 7.3%, no sharp cut-off; inactive means mostly below about 5.4%; further: actives read high
CTSL1 counter: blocks F. hepatica cathepsin L1 in PFM18AAP counter-screen; recombinant F. hepatica cathepsin L1, Z-Leu-Arg-MCA fluorescence; 0.49% of 300,000 active; AID 1906; inhibition, % at 5.96 µM;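 active means inhibition above the mean of all tested compounds plus 3 SD, set per screening campaign, cut at about 17% in these data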;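 further: 0% = plate median of test compound wells and 100% = 1 µM Z-Phe-Ala-diazomethylketone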
hiPSC survival: increases survival of single human iPS cells | hiPSC single-cell survival, ATPlite luminescence; 100% = ROCK inhibitor wells, 0% = DMSO | survival enhancement, % at 20 µM | 0.044% of 360,000 active; in the data active means survival enhancement above about 18%;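 further: cells exposed to compounds for 16 hours before the ATP read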
Superoxide pick: confirmation of caloric restriction mimetics inhibiting yeast age-related superoxide; shares compounds with CR mimetic SO; S. cerevisiae aging, superoxide DHE fluorescence; stronger effect = lower value; superoxide response (% of plate), % at 10 µM; 1% of 850 active;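 active means superoxide signal below 65% of the plate average of sample wells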;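 further: cells aged with compound for 7 days at 30 degrees C before staining; 100% equals mean DHE fluorescence of all compound wells on the plate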
DHE counter: counter-screen for compounds affecting DHE oxidation and fluorescence in yeast. shares compounds with CR mimetic SO. fluorescence response, % at 10 µM. AID 435000. S. cerevisiae BY4741, flow cytometry; stronger effect = lower value. 850 tested, under 10 active;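 active means fluorescence response below 15%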;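 further: percent of the mean fluorescence averaged over all compound wells on the plate; lower means stronger quenching of DHE signal or ROS scavenging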
Active calls of the source: *; . = no result shown. A selection: hits, their analogues and other compounds. The true share with any hit is near 1%.

SMILES	CR mimetic SO	V-ATPase pH	CTSL1 counter	hiPSC survival	Superoxide pick	DHE counter
COc1ccc(CCC(=O)NCCOc2ccc(C)cc2)cc1	39*	0	2	0	95	91
COc1cccc(/C=N/NC(=O)c2ccc(-c3ccccc3)cc2)c1O	83	1	7	-1	.	.
CC1CCCC(NC(=O)COC(=O)c2cc(=O)[nH]c3ccccc23)C1C (stereo not given)	109	0	.	-2	.	.
COC(=O)[C@H](Cc1ccccc1)NC(=O)[C@@H](N)CC(=O)OCc1ccccc1	65*	-4	.	2	94	101
COc1ccc(C(=O)SC2=NCCS2)cc1OC	101	-2	2	-1	.	.
O=C(CN1CCN(c2ccccn2)CC1)Nc1cccc(Br)c1	102	-2	-4	-1	92	102
Nc1ccn(CC(=O)NCc2ccc3[nH]ccc3c2)c(=O)n1	80	0	.	3	.	.
O=C(Nc1ccc(Cl)c(Cl)c1)OCc1cnc(Cl)s1	104	2	2	0	.	.
O=C(COC(=O)C1CCN(c2ccc(C(F)(F)F)cn2)CC1)NCc1ccc(F)cc1	102	1	-5	0	.	.
Cc1ccsc1CNS(=O)(=O)c1ccc(F)cc1	60*	0	4	0	88	91
C=CCNC(=O)C1CC(=O)N(c2ccc(OCC(=O)Nc3ccc(CC)cc3)cc2)C1 (stereo not given)	58*	0	1	0	112	111
CC(=O)N1CCC(C(=O)Nc2cc(C)cc(C)c2)CC1	61*	0	-1	1	103	91
CC(=NCCc1ccccc1)C1=C(O)C(c2ccccc2)OC1=O (stereo not given)	52*	0	-4	1	92	98
Cc1ccc(C(=O)SC2=NCCS2)cc1	58*	-2	-1	3	101	110
COc1c(C)cc(S(=O)(=O)N2CCCC2)c(C)c1C	109	-2	-2	-1	97	95
CCOc1cc2[nH]c(=S)n(CCCC(=O)NCc3ccccn3)c(=O)c2cc1OCC	107	-1	4	0	.	.
O=C(CCNC(=O)c1ccc(Br)cc1)OCc1ccccc1Cl	63*	4	-5	1	115	115
Cn1c(SCC(=O)NC2CCCCC2)nnc1-c1cccnc1	117	-2	3	-1	.	.
Cc1ccc(S(=O)(=O)N(C)c2ccc(N)cc2)cc1	92	-3	0	3	107	104
O=C(Nc1ccc(Cl)cc1)Nc1cc(S(=O)(=O)N2CCOCC2)ccc1N1CCCC1	84	-3	2	-2	.	.
N#CCCN(Cc1ccccc1)C(=S)NC(=O)c1ccccc1	57*	2	1	0	102	107
O=C(CCN1CCN(c2ccccn2)CC1)Nc1ccc(F)cc1	104	-3	-7	4	.	.
CCCNC(=O)c1cc(C2CCCCN2C(=O)c2ccc3c(c2)CCO3)on1 (stereo not given)	.	.	.	1	.	.
O=C(Cc1ccc(Cl)cc1)N1CCC2(CC1)NCCc1[nH]cnc12	64*	1	1	0	99	93
Cc1ccc(-c2cc(C(=O)N/N=C/c3ccoc3)c3ccccc3n2)cc1	97	3	.	0	.	.
SMILES	CR mimetic SO	V-ATPase pH	CTSL1 counter	hiPSC survival	Superoxide pick	DHE counter
CC(=O)c1ccc(NC(=O)Cn2cnc(S(=O)(=O)N3CCc4ccccc43)c2)cc1	94	-4	-2	0	.	.
Cc1ccc(S(=O)(=O)N2CCN=C2SCc2ccccc2)cc1	63*	0	1	0	99	100
Cc1cccc(-n2ncc3c(N4CCCC4)ncnc32)c1	104	1	-4	-4	92	109
COc1cc(C(=O)COC(=O)C2CCCCC2)cc(OC)c1OC	89	0	.	1	.	.
Cc1cc2ccccn2c1C(=O)c1ccccc1F	62*	1	1	2	97	102
CC(C)C[C@H]1CN(CCCC[C@@H]2CNC(=O)C(=O)N2Cc2ccccc2)C(=O)C(=O)N1CCC1CCCCC1	.	.	.	1	.	.
Clc1ccc(/C=C/c2nc(Cl)c(-c3ccc(Cl)cc3)c(Cl)n2)cc1	63*	4	0	-1	92	92
Cc1ccc(-n2nc3ccc(NC(=O)/C=C/c4ccco4)cc3n2)cc1	54*	2	1	2	102	95
CCCOc1ccc(NC(=O)C2CC(=O)N3CCCN=C3S2)cc1 (stereo not given)	65*	1	-2	-1	95	107
CCOC(=O)N1CCN(C(=O)C2CCN(C(=O)c3ccccc3C)CC2)CC1	.	7	.	-4	.	.
CN1CCN(C(=O)C2CCC(CNS(=O)(=O)c3cccc4cccnc34)CC2)CC1 (stereo not given)	89	4	3	2	.	.
CCN(C(=O)COC(=O)CCC(=O)c1ccccc1)c1c(N)n(Cc2ccccc2)c(=O)[nH]c1=O	93	-4	.	-1	.	.
CCN(C(=O)CSc1ncccc1C(=O)OC(C)C)c1cccc(C)c1	63*	6	7	-2	112	101
CC(CCc1ccccc1)NC(=O)c1ccc(C(=O)NC(C)CCc2ccccc2)cc1 (stereo not given)	102	-3	-3	1	.	.
C/C(CCC12CC3CC(CC(C3)C1)C2)=N\NC(N)=S	64*	0	3	0	114	104
O=C(Nc1ccc2ccccc2c1)c1ccc(Cl)cc1Cl	50*	-1	-1	0	95	100
CC(=O)Nc1ccc(NC(=O)COC(=O)c2cc(S(=O)(=O)N3CCCC3)ccc2O)cc1	62*	0	.	2	104	101
O=C(COC(=O)c1cc[n+]([O-])cc1)Nc1ccc([N+](=O)[O-])cc1Cl	96	-1	-8	1	.	.
COCCn1c(SCC(=O)Nc2ccc3c(c2)OCCO3)nnc1C(C)C	84	-2	-2	0	.	.
CCCCn1c(N)c(N(Cc2ccccc2OC)C(=O)c2ccc(N3CCCC3=O)cc2)c(=O)[nH]c1=O	97	-1	0	0	.	.
CCc1nc(NC(C)(C)C)c2cnn(-c3ccccc3)c2n1	95	1	0	0	101	97
O=C(Cc1ccccc1F)Nc1cc(S(=O)(=O)N2CCOCC2)ccc1N1CCCC1	94	.	.	2	110	105
CCCC[C@@H]1C=C(C(=O)O)[C@H](c2ccc(Cl)c(Cl)c2)N1S(=O)(=O)c1ccc(C)cc1	111	1	.	6	.	.
Cc1ccc(NC(=O)CN2CCN(c3ccccn3)CC2)cc1S(=O)(=O)N(C)C	97	-2	-2	2	.	.
Cc1c(C(=O)N2CCCCC2)c(S(=O)(=O)N2CCN(c3ccccc3F)CC2)c(C)n1C	97	0	-1	0	.	.
CCn1c(C)nnc1SCC(=O)Nc1ccc(OC)cc1	.	-1	.	-1	.	.
C#CCSc1nnc(-c2ccc(O)cc2)o1	86	-1	-2	6	99	102
CN(Cc1cc2ccccc2[nH]c1=O)S(C)(=O)=O	93	-4	2	2	.	.
